# Assay results as given in the supplement of paper PMC6853941.
# A number with no mark means an inactive call.
# Test system: MCF10A
# Test: perturbation Mahalanobis distance of morphological profile vs DMSO controls (Mahalanobis distance (SD units)); higher = stronger morphological change, active = 7 or more
# Settings: 72 h
# Description: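 MCF10A cells were seeded onto drugs dispensed acoustically into 384-well plates, using one dose per drug chosen from its human peak plasma concentration, and incubated for 72 h at 37 °C. Cells were stained for DNA, tubulin and mitochondria and imaged; 78 CellProfiler features were extracted, plate-normalised and compared with DMSO wells.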
# [1] = screen batch: Batch1_Mahalanobis_Distance
# [2] = screen batch: Batch2_Mahalanobis_Distance
SMILES,perturbation Mahalanobis distance [1],perturbation Mahalanobis distance [2]
NC(=O)c1ncn([C@@H]2O[C@H](CO)[C@@H](O)[C@H]2O)n1 [Ribavirin] (75.3 µM),5.79,11.4 (active)
CCN1CC(CCN2CCOCC2)C(c2ccccc2)(c2ccccc2)C1=O (stereo not drawn) [Doxapram] (66 µM),2.26,2.47
CCOC(=O)c1ncn2c1CN(C)C(=O)c1cc(F)ccc1-2 [Flumazenil] (1.6 µM),4.28,3.54
O=C1[C@H](CC[C@H](O)c2ccc(F)cc2)[C@@H](c2ccc(O)cc2)N1c1ccc(F)cc1 [Ezetimibe] (0.87 µM),3.59,2.59
